According to the supplement of paper PMC11732987, “Enantioselective OTUD7B fragment discovery through chemoproteomics screening and high-throughput optimisation” (Communications Chemistry, 2025):

Legend:
Test in all cases: log2 ratio of Biotin-Ahx-Ub-VS probe labelling (fragment/DMSO); higher = less target engagement (more negative = stronger competition), active = hit call of the paper (q ≤ 0.05, log2 ratio ≤ -1)
Conditions in all cases: compound concentration: 200 uM; treatment time: 3 h
[1] = target: T1, USP19 (UniProt O94966)
T1 sequence (whole entry): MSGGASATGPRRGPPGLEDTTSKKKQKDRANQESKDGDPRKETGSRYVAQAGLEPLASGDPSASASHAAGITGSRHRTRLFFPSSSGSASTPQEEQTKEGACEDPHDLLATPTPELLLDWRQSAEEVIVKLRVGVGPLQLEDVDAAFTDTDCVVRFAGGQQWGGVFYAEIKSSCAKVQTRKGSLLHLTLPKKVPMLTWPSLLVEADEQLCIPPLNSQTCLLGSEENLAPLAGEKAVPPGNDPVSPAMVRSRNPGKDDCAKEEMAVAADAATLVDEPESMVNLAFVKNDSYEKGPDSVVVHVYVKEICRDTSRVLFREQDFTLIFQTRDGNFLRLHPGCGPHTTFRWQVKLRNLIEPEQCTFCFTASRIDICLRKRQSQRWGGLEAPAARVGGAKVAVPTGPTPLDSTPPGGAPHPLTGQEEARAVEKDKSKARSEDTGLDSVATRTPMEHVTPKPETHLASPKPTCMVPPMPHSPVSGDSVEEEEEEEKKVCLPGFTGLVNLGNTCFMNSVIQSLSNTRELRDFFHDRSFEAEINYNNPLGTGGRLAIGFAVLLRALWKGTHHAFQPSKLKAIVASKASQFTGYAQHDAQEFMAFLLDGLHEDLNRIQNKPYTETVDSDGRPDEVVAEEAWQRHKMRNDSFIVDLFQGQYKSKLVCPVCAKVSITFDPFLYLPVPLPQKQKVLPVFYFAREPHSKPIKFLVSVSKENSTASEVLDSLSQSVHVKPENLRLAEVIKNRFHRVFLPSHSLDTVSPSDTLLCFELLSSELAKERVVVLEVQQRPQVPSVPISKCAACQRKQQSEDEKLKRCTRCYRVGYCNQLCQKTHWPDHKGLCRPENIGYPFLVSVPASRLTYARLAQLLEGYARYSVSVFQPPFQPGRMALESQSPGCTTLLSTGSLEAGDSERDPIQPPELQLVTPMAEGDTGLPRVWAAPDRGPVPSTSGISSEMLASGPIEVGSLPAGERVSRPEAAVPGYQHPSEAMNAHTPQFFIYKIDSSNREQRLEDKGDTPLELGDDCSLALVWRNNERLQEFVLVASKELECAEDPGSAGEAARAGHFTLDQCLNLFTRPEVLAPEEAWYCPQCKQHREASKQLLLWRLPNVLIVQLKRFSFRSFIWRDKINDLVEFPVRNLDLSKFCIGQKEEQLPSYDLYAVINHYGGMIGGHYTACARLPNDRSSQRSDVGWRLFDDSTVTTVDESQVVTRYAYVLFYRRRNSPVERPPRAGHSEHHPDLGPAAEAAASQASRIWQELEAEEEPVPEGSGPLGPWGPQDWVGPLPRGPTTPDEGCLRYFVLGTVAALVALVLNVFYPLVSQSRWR
Outline: (§1)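 HEK293T lysate (495 µg per sample, in Tris/CHAPS/IGEPAL buffer with protease inhibitors) was treated in triplicate with fragment at 200 µM or with DMSO for 3 h. It was then treated with Biotin-Ahx-Ub-VS (0.5 µM final) for 1 h. Labelled DUBs were NeutrAvidin-enriched, digested with LysC and trypsin, and run by diaPASEF LC-MS/MS. Spectronaut label-free quantities were global-median-normalised. Values are average log2 ratios fragment/DMSO by unpaired t-test, using proteins with ≥2 unique peptides.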

[2] = target: USP24 (UniProt Q9UPU5)
Outline: as §1

[3] = target: T2, USP25 (UniProt Q9UHP3)
T2 sequence (whole entry): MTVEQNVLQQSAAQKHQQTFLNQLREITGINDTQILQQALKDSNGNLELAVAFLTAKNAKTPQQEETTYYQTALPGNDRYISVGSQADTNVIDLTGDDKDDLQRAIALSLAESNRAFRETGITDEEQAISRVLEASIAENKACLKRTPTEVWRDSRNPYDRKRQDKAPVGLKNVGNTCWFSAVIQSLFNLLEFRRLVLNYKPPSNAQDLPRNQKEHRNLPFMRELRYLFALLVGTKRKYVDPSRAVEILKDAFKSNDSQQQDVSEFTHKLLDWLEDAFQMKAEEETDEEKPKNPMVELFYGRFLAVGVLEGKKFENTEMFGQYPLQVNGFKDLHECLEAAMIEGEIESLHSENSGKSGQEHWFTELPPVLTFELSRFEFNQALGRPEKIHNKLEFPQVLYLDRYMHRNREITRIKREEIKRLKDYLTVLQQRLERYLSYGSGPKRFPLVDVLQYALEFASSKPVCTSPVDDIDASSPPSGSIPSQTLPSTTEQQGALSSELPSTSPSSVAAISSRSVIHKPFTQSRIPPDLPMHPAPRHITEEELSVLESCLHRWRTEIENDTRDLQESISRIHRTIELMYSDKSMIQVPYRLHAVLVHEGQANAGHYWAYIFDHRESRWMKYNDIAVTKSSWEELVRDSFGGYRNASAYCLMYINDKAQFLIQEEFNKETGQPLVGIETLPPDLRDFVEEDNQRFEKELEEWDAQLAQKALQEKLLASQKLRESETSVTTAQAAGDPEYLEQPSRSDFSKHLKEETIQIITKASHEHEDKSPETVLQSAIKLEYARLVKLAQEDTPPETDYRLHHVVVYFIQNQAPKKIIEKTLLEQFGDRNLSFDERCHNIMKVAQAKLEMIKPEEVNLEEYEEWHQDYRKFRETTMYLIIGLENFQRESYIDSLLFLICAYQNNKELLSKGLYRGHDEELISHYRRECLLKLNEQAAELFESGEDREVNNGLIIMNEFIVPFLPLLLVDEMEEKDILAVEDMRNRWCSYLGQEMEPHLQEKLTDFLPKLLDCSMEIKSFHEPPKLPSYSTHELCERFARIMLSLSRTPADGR
Outline: as §1

[4] = target: T3, USP28 (UniProt Q96RU2)
T3 sequence (whole entry): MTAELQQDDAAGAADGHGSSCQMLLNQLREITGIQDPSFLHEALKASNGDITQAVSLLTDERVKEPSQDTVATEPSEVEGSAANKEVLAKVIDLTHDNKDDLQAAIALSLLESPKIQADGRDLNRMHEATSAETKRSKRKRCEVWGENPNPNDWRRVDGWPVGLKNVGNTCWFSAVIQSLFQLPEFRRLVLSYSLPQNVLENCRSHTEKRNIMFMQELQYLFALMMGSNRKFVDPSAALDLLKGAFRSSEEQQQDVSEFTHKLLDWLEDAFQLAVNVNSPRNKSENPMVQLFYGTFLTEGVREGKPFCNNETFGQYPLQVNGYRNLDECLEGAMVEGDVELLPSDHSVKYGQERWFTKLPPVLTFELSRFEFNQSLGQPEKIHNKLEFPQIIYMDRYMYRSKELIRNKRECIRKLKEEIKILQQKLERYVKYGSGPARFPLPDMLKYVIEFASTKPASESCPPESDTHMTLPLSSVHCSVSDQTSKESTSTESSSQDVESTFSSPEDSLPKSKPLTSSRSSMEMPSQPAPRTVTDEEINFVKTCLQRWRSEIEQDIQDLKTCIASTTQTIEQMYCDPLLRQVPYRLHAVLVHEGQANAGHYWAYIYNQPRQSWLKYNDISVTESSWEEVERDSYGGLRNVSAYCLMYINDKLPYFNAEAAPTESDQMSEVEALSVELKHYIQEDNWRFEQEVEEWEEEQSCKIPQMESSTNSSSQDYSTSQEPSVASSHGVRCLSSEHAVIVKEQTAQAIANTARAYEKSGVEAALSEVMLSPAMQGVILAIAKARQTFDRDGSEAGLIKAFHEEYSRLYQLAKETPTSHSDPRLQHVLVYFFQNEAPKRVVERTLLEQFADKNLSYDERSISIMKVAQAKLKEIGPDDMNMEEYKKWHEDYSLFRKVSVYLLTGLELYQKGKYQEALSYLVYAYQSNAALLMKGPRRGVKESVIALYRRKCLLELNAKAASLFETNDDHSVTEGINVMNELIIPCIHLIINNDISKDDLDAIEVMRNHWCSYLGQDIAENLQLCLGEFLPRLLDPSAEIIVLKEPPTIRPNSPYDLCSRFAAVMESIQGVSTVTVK
Outline: as §1

Measured: log2 ratio of Biotin-Ahx-Ub-VS probe labelling

Chain of USP24 (Q9UPU5 whole entry): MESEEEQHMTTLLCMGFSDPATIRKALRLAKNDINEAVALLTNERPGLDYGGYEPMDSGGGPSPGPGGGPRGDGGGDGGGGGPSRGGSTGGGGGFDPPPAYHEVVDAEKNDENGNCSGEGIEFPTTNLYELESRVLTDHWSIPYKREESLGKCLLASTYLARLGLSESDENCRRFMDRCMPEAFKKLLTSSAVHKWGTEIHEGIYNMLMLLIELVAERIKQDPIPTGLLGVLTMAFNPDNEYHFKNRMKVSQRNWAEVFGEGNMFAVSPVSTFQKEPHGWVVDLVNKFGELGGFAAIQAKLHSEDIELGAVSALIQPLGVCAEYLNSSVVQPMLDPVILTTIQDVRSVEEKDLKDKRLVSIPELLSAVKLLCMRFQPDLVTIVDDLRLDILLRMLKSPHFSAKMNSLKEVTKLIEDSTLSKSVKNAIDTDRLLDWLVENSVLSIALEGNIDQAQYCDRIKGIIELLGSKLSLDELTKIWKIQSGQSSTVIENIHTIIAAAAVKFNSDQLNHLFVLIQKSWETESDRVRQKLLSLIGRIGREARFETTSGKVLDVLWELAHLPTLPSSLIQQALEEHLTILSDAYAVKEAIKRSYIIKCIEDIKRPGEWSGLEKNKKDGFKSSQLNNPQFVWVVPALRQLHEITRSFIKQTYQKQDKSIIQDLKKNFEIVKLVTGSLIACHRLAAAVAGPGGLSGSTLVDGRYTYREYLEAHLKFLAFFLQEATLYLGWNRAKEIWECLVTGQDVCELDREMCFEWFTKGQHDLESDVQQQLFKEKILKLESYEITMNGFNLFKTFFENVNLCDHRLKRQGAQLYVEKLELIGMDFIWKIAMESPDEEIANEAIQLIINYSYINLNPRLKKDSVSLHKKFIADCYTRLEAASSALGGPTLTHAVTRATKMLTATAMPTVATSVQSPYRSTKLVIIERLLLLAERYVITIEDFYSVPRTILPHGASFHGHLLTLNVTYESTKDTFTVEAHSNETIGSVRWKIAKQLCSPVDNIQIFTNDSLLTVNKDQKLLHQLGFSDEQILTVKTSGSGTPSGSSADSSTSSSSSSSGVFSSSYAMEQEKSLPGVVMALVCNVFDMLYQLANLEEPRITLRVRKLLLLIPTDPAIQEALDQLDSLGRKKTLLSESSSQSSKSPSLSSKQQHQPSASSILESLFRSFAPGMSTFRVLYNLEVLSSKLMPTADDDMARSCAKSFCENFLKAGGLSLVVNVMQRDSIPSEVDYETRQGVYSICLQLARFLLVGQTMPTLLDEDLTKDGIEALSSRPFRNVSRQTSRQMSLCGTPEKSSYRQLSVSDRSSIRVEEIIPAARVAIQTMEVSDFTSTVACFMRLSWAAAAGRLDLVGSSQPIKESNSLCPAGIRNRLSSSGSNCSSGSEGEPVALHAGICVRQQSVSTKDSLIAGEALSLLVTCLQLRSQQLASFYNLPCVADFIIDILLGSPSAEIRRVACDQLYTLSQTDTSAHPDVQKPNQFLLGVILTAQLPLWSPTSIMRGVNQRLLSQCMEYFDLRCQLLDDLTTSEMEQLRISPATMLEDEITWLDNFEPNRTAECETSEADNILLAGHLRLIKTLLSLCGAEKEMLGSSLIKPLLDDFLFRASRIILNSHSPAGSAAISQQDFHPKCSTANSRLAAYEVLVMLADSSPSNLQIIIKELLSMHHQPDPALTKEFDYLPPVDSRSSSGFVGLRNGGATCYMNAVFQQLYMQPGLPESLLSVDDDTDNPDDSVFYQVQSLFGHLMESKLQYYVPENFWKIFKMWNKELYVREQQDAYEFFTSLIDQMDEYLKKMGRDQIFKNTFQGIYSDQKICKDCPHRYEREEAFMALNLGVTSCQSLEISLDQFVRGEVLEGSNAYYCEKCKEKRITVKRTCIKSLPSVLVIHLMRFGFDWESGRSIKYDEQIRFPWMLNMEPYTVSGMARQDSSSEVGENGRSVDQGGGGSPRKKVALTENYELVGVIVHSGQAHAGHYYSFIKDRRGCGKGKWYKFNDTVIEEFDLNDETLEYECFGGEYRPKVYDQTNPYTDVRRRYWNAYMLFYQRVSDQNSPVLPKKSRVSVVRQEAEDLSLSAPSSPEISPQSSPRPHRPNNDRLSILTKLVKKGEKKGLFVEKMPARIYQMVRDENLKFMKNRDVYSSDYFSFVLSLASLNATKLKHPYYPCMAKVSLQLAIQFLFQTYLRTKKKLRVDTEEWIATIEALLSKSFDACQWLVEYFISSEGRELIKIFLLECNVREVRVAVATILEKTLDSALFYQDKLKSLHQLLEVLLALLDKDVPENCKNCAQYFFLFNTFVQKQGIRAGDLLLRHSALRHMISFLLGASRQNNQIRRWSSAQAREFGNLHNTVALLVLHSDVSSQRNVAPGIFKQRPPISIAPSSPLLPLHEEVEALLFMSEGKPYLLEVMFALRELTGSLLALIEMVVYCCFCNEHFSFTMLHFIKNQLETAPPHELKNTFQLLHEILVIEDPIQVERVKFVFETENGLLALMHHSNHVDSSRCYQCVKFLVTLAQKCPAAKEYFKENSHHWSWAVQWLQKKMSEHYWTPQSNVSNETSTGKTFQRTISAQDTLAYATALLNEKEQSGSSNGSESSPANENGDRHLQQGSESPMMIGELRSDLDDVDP

O=C(CCl)N1CCC(OCc2ccccc2F)CC1
inactive: [1] -0.0583 | [2] -0.486 | [3] -0.163 | [4] -0.161
